Assay outcomes deposited in PubChem by National Center for Advancing Translational Sciences (NCATS).
Shiga inhibitor = inhibitors of Shiga toxin in Vero cells. inhibition, % at 38.7 µM. hit rate 9.2% among 290,000. Vero cells, Shiga toxin protein synthesis inhibition reporter. AID 2315; in the data active means inhibition mostly above about 28%, no sharp cut-off; inactive means mostly below about 43%; further: 0% is about no effect
Pf growth 96h = P. falciparum growth inhibition at 96 hour, primary screen for plastid delayed-death inhibitors. Potency, µM (doses to about 28.7 µM), for the others: at the highest dose activity change, negative = inhibition, usual class: inhibitors. hit rate 6.9% among 320,000. AID 504834. P. falciparum luciferase reporter growth, 96 h; further: potency means the concentration at half of the fitted maximal effect; on the % scale 0 is the no-effect control and ±100 the full control effect
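Readout is luminescence from an integrated firefly luciferase in P. falciparum. Red cells, 2% hematocrit and 0.05% parasitemia final, were cultured with compound through two parasite generations (96 hours) at 37 C, 5% CO2.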
Pf growth 48h = P. falciparum growth inhibition at 48 hours (one generation); P. falciparum luciferase growth in erythrocytes, 48 h; Potency, µM (series often up to 28.7 µM), inactives show at the top dose activity change, negative = inhibition, actives largely listed as inhibitors; hit rate 5.9% among 310,000; further: potency means the concentration at half of the fitted maximal effect; on the % scale 0 is the no-effect control and ±100 the full control effect
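Parasite viability was followed by luminescence of a genomically integrated firefly luciferase. Cultures held 0.1% parasitemia at 2% hematocrit (final), incubated under 5% CO2 at 37 C.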
CHX counter = counter-screen hit for Shiga toxin inhibitors, cycloheximide; max response, %; cell reporter, cycloheximide protein synthesis inhibition counterscreen; hit rate 12% among 300,000; AID 2314; in the data active means max response mostly above about 13%, no sharp cut-off; inactive means mostly below about 14%; further: read at 38.3 µM for the half of the compounds with a filed dose; 0% is about no effect
Active calls of the source: *; ? = inconclusive; / = not tested or not shown. An excerpt weighted towards active compounds, which were near 21% of everything screened. Unless noted, the call rests on the fitted dose curve; in most records, active means well fitted inhibition curve with a large enough effect; inconclusive means small, poorly fitted or top-dose-only effect, or another doubt; inactive means no such curve, though single readings can be large or run the other way.

SMILES	Shiga inhibitor	Pf growth 96h	Pf growth 48h	CHX counter
C/C(N)=C(/C#N)C(=O)CSc1nc2ccc(C)cc2[nH]1	86*	168%	151%	56*
CCOC(=O)C1CCCN(S(=O)(=O)c2ccc(C)cc2)C1 (configuration not stated)	9	33%	-12%	4
COCCn1c(SCc2c(F)cccc2Cl)nc2c1c(=O)[nH]c(=O)n2C	3	0%	-26%	-2
COC(=O)c1ccc(-c2ccc(CNCC(O)c3ccccc3)o2)cc1 (configuration not stated)	1	12µM*	2.6µM*	-3
COc1ccc(Cl)cc1NC(=O)CCCC(=O)c1ccccc1	3	3%	-14%	1
CCN(CC)S(=O)(=O)c1cc(OC)ccc1N=Nc1ccc(O)c2ncccc12	9	39%	?	-6
O=C(c1ccco1)N1CCN(c2ncnc3c(-c4ccc(Cl)cc4)nsc23)CC1	101*	-4%	182%	48*
Cc1ccc(C(=O)Nc2nn(C)c3cccc(F)c23)cc1	29	103%	62%	18*
CCN(CC)S(=O)(=O)c1ccc(N2CCN(c3ccccc3O)CC2)nc1	26	13µM*	?	13
COC(=O)C(CC(C)C)NS(=O)(=O)c1ccccc1Br (configuration not stated)	8	/	/	14
COc1cc(C(=O)NCC2CCCO2)ccc1OCc1ccccc1 (configuration not stated)	10	4%	-7%	6
Cc1cccc(C)c1OCC(=O)N[C@@H](Cc1ccccc1)[C@@H](O)C[C@H](Cc1ccccc1)NC(=O)[C@H](C(C)C)N1CCCNC1=O	/	6.7µM*	3.4µM*	/
CN(CCC1CCCCO1)C(=O)CCc1nnc(CCc2ccccc2)o1 (configuration not stated)	47*	24%	4%	32*
COc1ccccc1-c1cc(C(=O)N2CCN(S(=O)(=O)c3ccc(C)cc3)CC2)[nH]n1	-10	15µM*	0.47µM*	-3
Cn1cc(S(=O)(=O)NCc2ccc(Cl)cc2)c(=O)n(C)c1=O	11	20%	46%	-7
Cc1ccc2c(CSc3nc4ccccc4c(=O)n3CCCO)cc(=O)oc2c1C	109*	?	?	9
CCOc1ccc(CC(=O)Nc2c(C(=O)Nc3ccccc3)oc3ccccc23)cc1OCC	-12	0.93µM*	-1%	-3
CCC/C(=N/NC(=O)c1ccccc1Cl)c1ccccc1	20	-14%	11%	25
Cc1ccc(N=Nc2[nH]c3ccccc3c2O)cc1	152*	34%	100%	68*
Cc1cccc(N2CCN(c3nc4ccccc4n4cnnc34)CC2)c1C	-7	33%	/	-2
Cc1ccc(CN(C)C(=O)C2CCC(=O)N(CC3CCCCC3)C2)o1 (configuration not stated)	-15	?	-1%	-2
CCOc1ccc(S(=O)(=O)N2CCC(C(=O)OC(C)C(=O)N3CCOCC3)CC2)cc1 (configuration not stated)	/	-16%	-14%	/
COc1ccc(/C=N/NC(=O)c2ccncc2)c(OC)c1	20	0%	-12%	5
CCc1ccc(-n2nc3ccc(NC(=O)c4ccc5c(c4)OCO5)cc3n2)cc1	-15	22%	/	-3
COc1cc(NC(=O)c2csc(-c3ccncc3)n2)cc(C(=O)Nc2cccc(C(F)(F)F)c2)c1	6	5.2µM*	?	1
SMILES	Shiga inhibitor	Pf growth 96h	Pf growth 48h	CHX counter
CCN1C(=O)C(=Cc2ccc(C)s2)C(=O)N(CC)C1=S	44*	108%	103%	21
O=C(COC(=O)C1CCN(c2ccc(C(F)(F)F)cn2)CC1)Nc1ncc(Cl)cc1Cl	/	8%	14%	/
COC(=O)c1cc(CNC(=O)CCCSc2ccccc2)ccc1OC	21	71%	1%	23*
CC1CCCC(C)N1C(=O)COC(=O)c1ccc2c(c1)OCO2 (configuration not stated)	43	40%	42%	17*
CCSc1nnc(NC(=O)CSc2nc3c(c(=O)n2C)SC(C)C3)s1 (configuration not stated)	-8	0%	12µM*	0
CCCC(c1nnnn1CS(=O)(=O)c1ccc(C)cc1)N1CCN(c2ccc(F)cc2)CC1 (configuration not stated)	-5	?	17µM*	0
Cc1cccc(N(CC(=O)NCc2ccc(F)cc2)C(=O)c2csnn2)c1C	-12	3%	?	-2
COc1ccc2c(c1)cc(C(=O)N/N=C/c1c(O)c(C(=O)O)cc3ccccc13)n2C	-8	13%	22%	4
Cc1ccc2cc(CCNC(=O)C(=O)c3c[nH]c4ccccc34)c(=O)[nH]c2c1	-4	?	9.3µM*	7
CC(C)c1ccc(-c2csc3ncnc(N4CCN(C)CC4)c23)cc1	-7	?	?	-4
Cc1cc2n(n1)C(c1c[nH]c3ccccc13)Nc1ccccc1-2 (configuration not stated)	41*	-15%	24%	29*
O=C(NCCCN1CCOCC1)c1cc(-c2ccc(F)cc2)on1	13	32%	45%	20
O=C(OCC(=O)N1CCCCCC1)c1ccc([N+](=O)[O-])cc1Cl	27	-11%	?	15*
O=C(NCc1cccnc1)C1CCCN(S(=O)(=O)c2cccc3nsnc23)C1 (configuration not stated)	-22	10µM*	-6%	-6
CCCNC(=O)C(Cc1ccc(Cl)cc1)NC(=O)c1ccc(-c2ccccc2)cc1 (configuration not stated)	/	?	-12%	/
CC[N+]1(C)CCC(=C2c3ccccc3CC(=O)c3sccc32)CC1 (configuration not stated)	-8	12µM*	?	-3
CSc1nc(=S)n(-c2cc(C)ccc2C)c(C)c1C(C)=O	19	27%	-10%	-2
COc1cccc(N2C(=NC(=O)c3ccccc3)SC3CS(=O)(=O)CC32)c1 (configuration not stated)	-10	1%	-6%	-4
C/C(=N\NC(N)=S)c1ccc(Cl)s1	-2	?	-15%	-2
CC(N)CCCC(C)(C)O (configuration not stated)	/	3%	-15%	/
CN(C)c1ccc(NC(=O)c2ccc(N3CCOCC3)nc2)cc1	79*	?	?	34*
Cc1ccc(C)c(N2CCN(C(=O)c3ccc(N4CCCC4=O)cc3)CC2)c1	-4	?	-32%	1
COc1ccc(-c2csc(Nc3ncccn3)n2)cc1C	48*	16%	93%	31*
COc1cccc(C(=O)CC(=O)C(=O)Nc2cc(Cl)c(OC)cc2OC)c1	-4	-23%	-5%	-4
CCSc1nnc(NC(=O)c2nc3nc(C)cc(C)n3n2)s1	8	1%	-3%	6
CCOc1ccc(S(=O)(=O)N(C)C)cc1-c1nc2c(C(C)(C)C)nn(C)c2c(=O)[nH]1	-18	?	-5%	-2
